The subject of this test is EPHB6. The following applies: concentration: 1 μM, replicates: in singlicate; n = 1.
Take `Cc1cccc(-c2nc(Nc3cccc(C(N)=O)c3)c3ccccc3n2)n1` [GW876019]: the “%Inh” value was 0%. Take `CC(C)(C)c1ccc(C(=O)Nc2cn3cc(-c4cccnc4)ccc3n2)cc1`: the “%Inh” value is given as 28%. In the case of `Clc1cc(Cl)cc(Nc2ccnc(Nc3cc(Cl)cc(Cl)c3)n2)c1` [GSK175726] it was 19%; in that of `COc1ccc(CNC(=O)NC2CCN(c3ccnc(Nc4cc(OC)c(OC)c(OC)c4)n3)C2)cc1` (stereo not drawn) [GSK1379748], 91.8%; in that of `Fc1cccc(COc2nnc(-c3ccc4c(c3)CCO4)o2)c1`, 0%.

As to `CN1C(=O)C(Nc2ccc(Cl)c(C(=O)O)c2)=C(c2ccc(Cl)cc2)C1=O` [SB-404290], the “%Inh” value was found to be 28%.

With `Cn1cncc1-c1ccc2ncnc(Nc3ccc(OCc4ccccc4)cc3)c2c1` [GW320571], the “%Inh” value is given as 3%. As for `Nc1ncnc2[nH]c(-c3ccccc3)nc12` [AH5015], the figure is 25%; as for `Cc1nnc(-c2ccc3occ(-c4ccc(S(C)=O)cc4)c3c2)[nH]1` (stereo not drawn), 13%; as for `Fc1cc(Cl)ccc1Nc1ccnc2cc(I)ccc12` [GW551191], 53%. As for `CC(C)(C)c1ccc(C(=O)Nc2cn3cc(Cl)ccc3n2)cc1`, the figure is 8%; as for `C[C@@H]1CCCCN1c1cc(-c2ccc3c(N)n[nH]c3c2)nc(N)n1` [GSK2258759], 14%. For the compound `Cc1cccc(-c2nc(Nc3ccc4[nH]ncc4c3)c3ccccc3n2)n1` [GW857175], the “%Inh” value is on record as 43%.

For the compound `Cc1cccc(-c2cc(Nc3ccncc3)c3ccccc3n2)n1` [GSK223675], the “%Inh” value worked out at 25%. For `COc1cc2nccc(Nc3ccc(NC(=O)c4ccc(C)cc4)c(O)c3)c2cc1OC.Cl` [GW440132], the “%Inh” value amounted to 19%. In the case of `COc1cc(Nc2nccc(N3CCC(NC(=O)Nc4cc(C)ccc4C)C3)n2)cc(OC)c1OC` (stereo not drawn) [GSK1379762] it was 89%; in that of `COC(=O)c1c(-c2ccccc2)c2cc(OC)ccc2c(=O)n1Cc1ccccc1`, 0%; in that of `Cc1c(Cn2ccn3c(=O)cc(N4CCOCC4)nc23)cccc1C(F)(F)F` [GSK2289044], 0%. As for `Cl.Oc1ccc(-c2nc(-c3ccccc3)[nH]c2-c2ccncc2)cc1` [SB-428218], the figure is 25%; as for `CC1=C(C(=O)Nc2cc3cn[nH]c3cc2F)C(c2ccc(C(F)(F)F)cc2)CC(=O)N1` (stereo not drawn) [GSK429286], 17%; as for `CCCc1ccc(S(=O)(=O)NC2CCN(c3ccnc(Nc4ccc(F)cc4)n3)C2)cc1` (stereo not drawn) [GSK1379715], 2%. Take `Cc1ccc(NC(=O)Nc2cccc(Cl)c2)cc1-c1ccc(C(=O)Nc2ccncc2)cc1` [GSK1398468]: the “%Inh” value came out at 0%. In the case of `O=S(=O)(c1ccc(-c2ccnc3[nH]ccc23)cc1)N1CCCC1` [GSK846226] it was 9%. In the case of `Cn1ccc2ncnc(Oc3ccc(NC(=O)Nc4ccccc4)cc3)c21` it was 35%; in that of `CCn1c(-c2ccccn2)nc2cnccc21` [SB-736398], 0%. As for `CC(=O)Nc1nc2cnc(Nc3cc(NC(=O)c4cccc(CCC#N)c4)ccc3C)nc2s1`, the figure is 45%; as for `Cc1cccc(-c2nc(C)cc(Nc3ccncc3)n2)n1` [GSK257997], 0%. Take `CS(=O)(=O)c1ccc(-c2c(-c3ncn[nH]3)sc(N3CCOCC3)c2C#N)cc1`: the “%Inh” value is recorded as 17%. As to `O=C(O)COc1ncnc2cc(-c3ccc4[nH]ncc4c3)sc12`, the “%Inh” value turned out to be 47%.

As to `Cc1c(O)cccc1Nc1ccnc2ccc(C(F)(F)F)cc12.Cl` [GW466413], the “%Inh” value is recorded as 0%. In the case of `O=C(Nc1ccc2c(c1)OCO2)NC1CCN(c2ccnc(Nc3ccc(F)cc3)n2)C1` (stereo not drawn) [GSK1379724] it was 35%; in that of `Cl.c1ccc(-c2n[nH]cc2-c2ccnc(-c3ccc(CN4CCOCC4)cc3)c2)nc1` [GW776245], 0%; in that of `Cc1ccc(NC(=O)Nc2cc(C(C)(C)C)nn2-c2ccccc2)cc1` [GSK1014915], 19%.

The values above are taken from article PMC5540273 (PLoS ONE, 2017).
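Also: KINOMEscan kinase panel screen.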
